Screens from PubChem BioAssay.
L3MBTL1 block = L3MBTL1 (human) inhibition | Q9Y468 | AlphaScreen L3MBTL1–H3K9me1 peptide binding | Potency, µM (titrated, usually from 57.1 µM), usual class: inhibitors | 230,000 tested, 0.66% active | AID 485360; further: nearly all actives have a fitted effect of over 60% in size
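L3MBTL1 (50 nM) pre-complexed 30 min with biotinylated H3(1-15)K9me1 peptide (75 nM), then compounds added for 30 min at room temperature; AlphaScreen streptavidin donor/nickel chelate acceptor beads (10 ug/mL final) read after 30 min dark incubation.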
G9a inh = blocks human histone lysine methyltransferase G9a | Q96KQ7 | G9a H3K9 monomethylation, AlphaScreen, 2 h | Potency, µM (top dose mostly 102 µM), hits mostly inhibitors | 350,000 tested, 8.8% active | AID 504332; further: nearly all actives have a fitted effect of over 75% in size
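AlphaScreen read-out: biotin-H3K9 peptide (500 nM) methylation by 20 nM enzyme with 20 uM SAM, 2 h at room temperature after 15 min compound preincubation; anti-monomethyl H3K9 antibody plus donor/acceptor beads, 10 min dark.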
BAZ2B inh = inhibitors of human BAZ2B bromodomain; Q9UIF8; AlphaScreen BAZ2B-H3K14Ac peptide displacement; Potency, µM (doses to about 114 µM), hits mostly inhibitors; 360,000 tested, 4.4% active; AID 504333; further: nearly all actives have a fitted effect of over 60% in size
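AlphaScreen displacement of biotin-H3(5-23)K14Ac peptide (50 nM final) from BAZ2B (50 nM final) in PBS pH 7.4, 0.01% Tween-20; complex preformed 30 min RT, then compounds (top 110 uM) 30 min RT, beads 20 min dark.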
HP1b binding inh = blocks HP1-beta chromodomain binding to methylated histone tails; AlphaScreen HP1-beta / biotin-H3K9me3 peptide binding; Potency, µM (highest dose often 114 µM), usual class: inhibitors; 390,000 tested, 0.56% active; AID 540317; further: nearly all actives have a fitted effect of over 70% in size
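HP1-beta protein (50 nM final) preincubated 30 min at room temperature with biotinylated H3(1-18)K9me3 peptide (50 nM) in PBS pH 7.4, 0.01% Tween-20, then compound added for 30 min. AlphaScreen streptavidin donor/nickel chelate acceptor beads (10 ug/mL final), 30 min dark, luminescence read.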
Sfp PPTase inh = inhibitors of Bacillus subtilis Sfp phosphopantetheinyl transferase; Biochemical Sfp PPTase activity, qHTS; Potency, µM, most hits filed as inhibitors; 310,000 tested, 3.5% active; AID 1490;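 further: the enzyme is Sfp with the accession as filed and its product quenches rhodamine fluorescence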
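Compounds were incubated with enzyme (final 15 nM) for 15 min at room temperature before substrate addition started the reaction. Fluorescence at 525 nm excitation, 598 nm emission was recorded immediately and after 30 minutes.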
JMJD2A Tudor inh = blocks the human JMJD2A Tudor domain | O75164 | AlphaScreen JMJD2A-Tudor / H3K4me3 peptide binding | Potency, µM (highest dose often 114 µM), usual class: inhibitors | 390,000 tested, 4.4% active | AID 504339; further: nearly all actives have a fitted effect of over 50% in size
Target sequence (O75164 whole entry, looked up, the tested form may be a part): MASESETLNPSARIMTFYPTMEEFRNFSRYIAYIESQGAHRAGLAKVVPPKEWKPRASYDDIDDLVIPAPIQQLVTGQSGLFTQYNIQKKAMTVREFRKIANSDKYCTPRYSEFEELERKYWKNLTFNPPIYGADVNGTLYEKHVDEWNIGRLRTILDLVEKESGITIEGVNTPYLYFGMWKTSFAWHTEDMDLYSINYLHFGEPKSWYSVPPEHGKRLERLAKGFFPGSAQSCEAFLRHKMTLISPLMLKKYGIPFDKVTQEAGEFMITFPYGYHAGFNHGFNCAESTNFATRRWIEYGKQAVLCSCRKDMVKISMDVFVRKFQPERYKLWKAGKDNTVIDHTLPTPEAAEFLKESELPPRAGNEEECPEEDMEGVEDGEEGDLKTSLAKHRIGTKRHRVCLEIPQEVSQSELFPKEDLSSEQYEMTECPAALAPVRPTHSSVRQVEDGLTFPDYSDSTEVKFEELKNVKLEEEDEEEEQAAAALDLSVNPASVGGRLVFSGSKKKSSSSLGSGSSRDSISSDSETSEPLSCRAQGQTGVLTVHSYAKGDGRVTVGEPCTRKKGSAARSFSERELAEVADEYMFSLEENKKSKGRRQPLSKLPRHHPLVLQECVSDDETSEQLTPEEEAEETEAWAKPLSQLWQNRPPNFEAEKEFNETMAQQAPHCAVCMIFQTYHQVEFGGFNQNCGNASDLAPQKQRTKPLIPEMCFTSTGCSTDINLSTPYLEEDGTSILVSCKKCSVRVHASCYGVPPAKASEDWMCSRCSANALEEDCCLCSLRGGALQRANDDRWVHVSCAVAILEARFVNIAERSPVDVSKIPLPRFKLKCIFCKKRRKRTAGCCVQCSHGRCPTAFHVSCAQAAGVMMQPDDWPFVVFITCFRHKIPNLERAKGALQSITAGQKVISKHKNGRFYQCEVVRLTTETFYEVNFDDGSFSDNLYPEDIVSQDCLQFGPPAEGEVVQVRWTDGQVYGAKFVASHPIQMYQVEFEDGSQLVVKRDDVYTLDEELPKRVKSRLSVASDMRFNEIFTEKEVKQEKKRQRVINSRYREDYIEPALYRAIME
Large screens that a line does not name were inactive; ! = not active in a repeat. Hits are enriched below; roughly 12% of the tested compounds scored in any of these assays. The call rests on the fitted dose curve; in most records, active means well fitted curve in the direction sought with a large enough effect; inconclusive means small, poorly fitted or top-dose-only effect, or another doubt; inactive means no such curve, though single readings can be large; an effect the other way counts as inactive or inconclusive.

CCOC(=O)c1ccc(N2C(=O)CC(N3CCCC(C)C3)C2=O)cc1 (stereo not given)	G9a inh 10µM (no result: L3MBTL1 block)
C=CC(=O)Nc1cccc(Oc2ncnc3[nH]cc(-c4cnc5ccccc5c4)c23)c1	none (no result: G9a inh, BAZ2B inh, Sfp PPTase inh)
c1c2c(cc3sc(N4CCCCC4)nc13)OCO2	G9a inh 10µM, BAZ2B inh inconclusive
CCCCCCCCCCCCCCCCCC(=O)OC(CC(=O)O)C[N+](C)(C)C (stereo not given)	G9a inh 17µM! (no result: L3MBTL1 block, BAZ2B inh, HP1b binding inh, Sfp PPTase inh, JMJD2A Tudor inh)
Cc1ccc(CNc2ncnc3nc[nH]c23)cc1	none (no result: L3MBTL1 block, G9a inh, BAZ2B inh, Sfp PPTase inh)
CC1=CC2=NC(=O)CC(C)(C(=O)N(CC(=O)NC3CCCC3)Cc3ccccc3)N2C=C1 (stereo not given)	none (no result: L3MBTL1 block)
CC(C)(C)C1CCC(OCC(O)CN2CCN(Cc3ccccc3)CC2)CC1 (stereo not given)	BAZ2B inh inconclusive
CN1CCN(NC(=O)Nc2ccc(F)cc2)CC1	G9a inh inconclusive (no result: L3MBTL1 block)
COc1ccc(NC(=O)Cc2ccc(C)cc2)cc1S(=O)(=O)N1CCCCC1	none (no result: Sfp PPTase inh)
COc1ccc(S(=O)(=O)Nc2cc3c4c(c2)C(C)C(=O)N4CCC3)cc1OC (stereo not given)	G9a inh 44.7µM (no result: Sfp PPTase inh)
CC(C)Cc1nnc(NC(=O)CCC(=O)NCc2ccccc2Cl)s1	none (no result: L3MBTL1 block)
CC[N+](C)(CC)CCC/C(=N/O)C(O)(c1ccccc1)c1ccccc1	G9a inh 50µM, JMJD2A Tudor inh inconclusive
COc1ccccc1CNc1ncnc2ccc(-c3cccnc3)cc12	none (no result: L3MBTL1 block, G9a inh, BAZ2B inh, HP1b binding inh, JMJD2A Tudor inh)
CCSc1nnc(NC(=O)CSc2sc3c(O)cc(=O)[nH]c3c2C#N)s1	G9a inh inconclusive, BAZ2B inh 79µM, JMJD2A Tudor inh inconclusive (no result: L3MBTL1 block)
COc1ccc(NC2CCCN(C(=O)C3(C)CCCCC3)C2)cc1 (stereo not given)	BAZ2B inh 32µM (no result: L3MBTL1 block, G9a inh)
CCOc1ccc(C(=O)N2CCN(Cc3cc(=O)n4nc(-c5ccccc5Cl)sc4n3)CC2)cc1	none (no result: L3MBTL1 block, Sfp PPTase inh)
CCOc1ccc(NC(=O)Cn2cc(C(=O)c3ccc(C)c(C)c3)c(=O)c3cc4c(cc32)OCCO4)cc1	none (no result: L3MBTL1 block, Sfp PPTase inh)
CCCN1C(=O)/C(=C/c2c(N3CCNC(=O)C3CC(=O)OC)nc3c(C)cccn3c2=O)SC1=S (stereo not given)	BAZ2B inh inconclusive (no result: G9a inh, HP1b binding inh, JMJD2A Tudor inh)
CCCCC/C=C\C[C@@H](O)/C=C/C=C\C/C=C\CCCC(=O)O	G9a inh inconclusive (no result: L3MBTL1 block, BAZ2B inh, HP1b binding inh, JMJD2A Tudor inh)
COc1ccccc1/C=C/CN1CCC(Oc2ccc(C(=O)N3CCCCC3)cc2)CC1	BAZ2B inh inconclusive, JMJD2A Tudor inh inconclusive (no result: L3MBTL1 block, G9a inh)
COC(=O)N[C@@H](c1cccc(F)c1)[C@@H](C)[N+](=O)[O-]	none (no result: L3MBTL1 block, G9a inh, BAZ2B inh, HP1b binding inh, JMJD2A Tudor inh)
COc1ccc(C2CC(c3ccc(OC)cc3OC(C)=O)=NN2C(=O)c2ccccc2)cc1 (stereo not given)	none (no result: L3MBTL1 block)
CCn1c(SCC(=O)c2ccc(Cl)cc2)nnc1-c1ccoc1C	JMJD2A Tudor inh 50µM
COc1ccc(C2(N3CCN(c4cccc(C)c4C)CC3)C(=O)c3ccccc3C2=O)cc1	none (no result: L3MBTL1 block, Sfp PPTase inh)
COc1ccccc1Nc1ccc(N)cc1	L3MBTL1 block inconclusive, G9a inh 12.6µM, BAZ2B inh 28.2µM, HP1b binding inh inconclusive, JMJD2A Tudor inh 50.1µM
O=C(O)CSCC(=O)Nc1ccc(S(=O)(=O)N2CCCCC2)cc1	none
O=C(CSc1ccccc1)N1CCCC(Nc2ccccc2)C1 (stereo not given)	JMJD2A Tudor inh 16µM (no result: L3MBTL1 block)
COc1ccc(C2NC(=O)N(C)C3=C2C(=O)N(c2ccccc2)C3)cc1 (stereo not given)	BAZ2B inh inconclusive (no result: L3MBTL1 block, Sfp PPTase inh)
N=c1n(Cc2ccccc2)c2ccccc2n1CC(O)COc1ccc(Cl)cc1Cl (stereo not given)	Sfp PPTase inh 18µM, JMJD2A Tudor inh inconclusive
CCOC(=O)c1cnc(-n2[nH]c(C)cc2=O)[nH]c1=O	L3MBTL1 block 3.2µM, G9a inh inconclusive, BAZ2B inh 1.8µM, HP1b binding inh 50µM, JMJD2A Tudor inh 2.8µM
COc1ccc(N2CCN(C(=O)c3ccc(NS(=O)(=O)c4ccc(F)c(F)c4)cc3)CC2)cc1	G9a inh 56µM, BAZ2B inh 50µM, JMJD2A Tudor inh 89µM
COc1cc(CNCCN2CCOCC2)ccc1OCC(=O)NC(C)(C)C	G9a inh inconclusive, Sfp PPTase inh 70.8µM
CC(=O)c1cccc(NC(=O)C2C3C=CC(C3=C(c3ccccc3)c3ccccc3)C2C(=O)O)c1 (stereo not given)	G9a inh 50.1µM, BAZ2B inh inconclusive, JMJD2A Tudor inh inconclusive
CCSc1n[nH]c(=S)s1	G9a inh 1.4µM, BAZ2B inh inconclusive, HP1b binding inh inconclusive, JMJD2A Tudor inh 20µM (no result: L3MBTL1 block)
Cc1cc2nn(-c3ccc(F)cc3)nc2cc1NC(=O)c1cccc([N+](=O)[O-])c1C	none (no result: L3MBTL1 block, Sfp PPTase inh)
Clc1cccc(/C(Cc2nc3ccccc3[nH]2)=N\Nc2ccccc2)c1	G9a inh 6.31µM, JMJD2A Tudor inh inconclusive
O=C(N/N=C/c1cc(Cl)ccc1O)c1ccccc1Br	BAZ2B inh inconclusive, JMJD2A Tudor inh 79.4µM (no result: L3MBTL1 block)
CC(C)OCC(O)CN1CCC(Cc2ccccc2)CC1 (stereo not given)	none (no result: L3MBTL1 block)
CCOC(=O)CC1C(=O)NCCN1C(=O)c1cc2c(=O)n3ccccc3nc2s1 (stereo not given)	G9a inh 89.1µM (no result: L3MBTL1 block, HP1b binding inh, JMJD2A Tudor inh)
